The text below walks through data of PubChem BioAssay AID651671 (Sanford-Burnham Center for Chemical Genomics, 2012).

The list shows a part of the results. A number with no mark means an inactive call.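 How the source made its calls: active means activation of at least 7% in one or more replicates; inactive means the rest.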

The assay can be described thus: alpha-DG glycosylation enhancers, retest, confirmation, single concentration, Pro5-aDG cells (AID 651671).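 Further: cells exposed to compound for two days before detection; 0% = DMSO-treated Pro5 cells and 100% = DMSO-treated B10-LARGE cells.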 As to conditions: IIH6 AlphaLISA, active compounds read high, screened at 10 µM (by protocol), scaled to LARGE-overexpressing B10 cells as 100%. In general terms: Alpha assays give light when donor and acceptor beads are brought close together.

For `CNCC(O)c1cc(F)c(OCc2ccccc2)c(OCc2ccccc2)c1F` (stereo unspecified), the activation was 4%.
